PP1 inh = blocks human PP1-alpha phosphatase, a PP5 counter-screen; inhibition, % at 6.7 µM; purified PP1alpha, OMFP fluorescence; actives 0.9% (n = 320,000);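 active means inhibition above the mean inhibition of all tested compounds plus 3 SD, computed separately for each screening campaign, cut at about 15% in these data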
PP5 primary = blocks human protein phosphatase 5 activity; P53041; purified PP5c, OMFP substrate fluorescence; inhibition, % at 6.7 µM; actives 0.18% (n = 320,000); AID 1987;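 active means inhibition above the campaign's mean inhibition across all tested compounds plus 3 SD, cut at about 9.5% in these data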;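 further: 0% = DMSO only and 100% = 100 µM cantharidin control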
Target sequence (P53041 whole entry, looked up): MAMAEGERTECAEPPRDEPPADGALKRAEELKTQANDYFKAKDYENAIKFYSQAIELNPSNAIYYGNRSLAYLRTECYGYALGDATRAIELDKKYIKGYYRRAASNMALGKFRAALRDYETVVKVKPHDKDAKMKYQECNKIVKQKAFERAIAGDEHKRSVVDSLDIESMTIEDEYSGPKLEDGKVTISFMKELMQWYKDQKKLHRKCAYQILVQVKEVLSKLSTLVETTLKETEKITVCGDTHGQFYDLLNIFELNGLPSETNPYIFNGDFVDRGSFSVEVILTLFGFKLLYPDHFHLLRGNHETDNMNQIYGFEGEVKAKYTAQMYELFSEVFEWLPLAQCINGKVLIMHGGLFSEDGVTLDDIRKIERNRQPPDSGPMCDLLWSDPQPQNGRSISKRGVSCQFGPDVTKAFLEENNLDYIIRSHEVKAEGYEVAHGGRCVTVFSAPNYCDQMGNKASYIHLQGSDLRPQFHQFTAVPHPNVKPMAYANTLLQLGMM
ALR inh = human ALR oxidase inhibition via reduced H2O2; P55789; purified ALR, DTT oxidation, H2O2 HRP-luminol luminescence; inhibition, % (no concentration beside the values); actives 3.8% (n = 290,000);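 active means mean replicate inhibition above about 79%, with every replicate also reaching it, limit read from the data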
Calb FLC = C. albicans growth modulation with fluconazole. C. albicans CaCi-2 (fluconazole-resistant clinical isolate) + fluconazole, Alamar Blue growth, 48 h. growth inhibition, % (test concentration not listed). actives 0.57% (n = 300,000). AID 1979;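 active means growth inhibition above about 58% in most replicates, limit read from the data, passing the limit was not always enough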;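 further: all wells also contain fluconazole at 8 µg/ml as a sub-toxic cotreatment; 0% = median of DMSO wells and 100% = median of geldanamycin control wells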
CSC inhib = blocks cancer stem cells; cancer stem cell-like cells viability, luminescence; inhibition, % at 7.5 µM; actives 1.1% (n = 300,000); AID 2717; in the data active means inhibition above about 75%; tested in HMLE shEcad cells
Numbers without * were called inactive; ? = inconclusive; . = not tested or not shown. Shown are actives, neighbours in structure and some others; about 5.4% of the full set was active somewhere.

SMILES	PP1 inh	PP5 primary	ALR inh	Calb FLC	CSC inhib
O=C(Nc1ccc(F)cc1)Nc1nnc(-c2ccncc2)s1	2	-1	-3	-11	41
O=C(CN1c2ccccc2Sc2ccccc21)NNC(=O)Nc1cccc(Cl)c1	0	2	-9	1	82*
Oc1ccc(-c2nc3ccccc3s2)c(O)c1	-2	8	27	-15	67
Cc1ccc(NC(=S)Nc2ccc3[nH]c(=O)[nH]c3c2)cc1	0	3	99*	7	-10
Nc1ccc(N2CCCCCC2)cc1	10	3	99*	.	.
O=C(NC1CCCCC1)N1CCSC1=Nc1ccccc1	4	3	.	-10	13
O=C(Nc1cccc(C(F)(F)F)c1)c1ccc(Cn2cc(Br)cn2)o1	3	7	1	9	10
O=C(CSc1nc2cc(Cl)ccc2s1)NCC1CCCO1 (stereo not given)	.	.	24	.	2
CCC(c1nnc(SCC(=O)Nc2nnc(-c3ccccc3)o2)o1)N(C)C (stereo not given)	-1	4	16	0	10
S=C(c1ccc(-c2ccc(Cl)cc2Cl)o1)N1CCCCC1	-2	2	7	-7	-3
Cn1c(SCc2cccc(F)c2)nnc1-c1ccccn1	1	4	-5	-3	-16
O=c1oc2c(O)c(O)cc3c(=O)oc4c(O)c(O)cc1c4c23	27*	0	30	.	11
O=[N+]([O-])c1cc(/C=N\Nc2ccccn2)ccc1Cl	-3	4	-4	-12	9
NC(=O)c1ccsc1NC(=O)COC(=O)c1cccnc1Cl	.	.	94*	.	-9
CCn1c(SCC(=O)c2cc(C)n(C)c2C)nnc1-c1ccccc1	0	0	3	-1	-6
CCOC(=O)N1CCN(c2c(NCCCN(CC)c3cccc(C)c3)c(=O)c2=O)CC1	-6	4	99*	-5	-4
O=C(O)Cn1cc(C(=S)N2CCCCC2)c2ccccc21	3	-1	91*	-28	1
O=C(O)CN1C(=O)/C(=C\c2cc(Br)ccc2OCc2ccccc2F)SC1=S	16*	0	18	-3	54
CN(C)S(=O)(=O)c1cc(NC(=O)CN2CCN(c3ccccc3)CC2)ccc1Cl	1	1	21	-9	11
Cc1cccc(NC(=O)CN2C(=O)NC(C)(c3ccc4ccccc4c3)C2=O)n1 (stereo not given)	2	1	-1	-8	-7
Nc1cc(-c2ccc(OC(F)(F)F)cc2)nn1-c1ccc(Cl)c(Cl)c1	1	0	-5	3	82*
COc1ccc(/C=N\NC(=O)COc2ccccc2Cl)cc1Cn1nc(C)cc1C	2	-1	-3	-26	-6
O=C(NNc1cccc([N+](=O)[O-])c1)/C(=C\c1cccnc1)NC(=O)c1ccccc1	3	0	99*	-7	-15
Cc1cc(C(C#N)c2ccccc2F)n2ncnc2n1 (stereo not given)	-1	0	92*	67	-1
N#Cc1ccc(Nc2nc(-c3ccc(O)cc3O)cs2)cc1C(F)(F)F	6	5	72	.	85*
SMILES	PP1 inh	PP5 primary	ALR inh	Calb FLC	CSC inhib
COCCC(=O)N1CCC(Oc2ccc(C(=O)NCc3nccn3C)cc2)CC1	0	2	-4	1	3
CCOCCCNC(=O)CS(=O)(=O)Cc1nc(-c2cccc(OC)c2)oc1C	-2	1	98*	3	-4
COc1cc2c(=O)n(CCCN3CCOCC3)c(=S)[nH]c2c(OC)c1OC	-6	-6	95*	-24	.
COc1cc(/C=C(\C#N)c2nc3ccccc3[nH]2)cc(OC)c1O	-5	-2	99*	21	4
CC(=O)NC(c1ccc(F)cc1)c1cccnc1 (stereo not given)	-5	1	-2	?	-7
CNC(=S)N(CCc1c(C)[nH]c2ccccc12)Cc1cccnc1	-7	0	100*	.	19
CCC(C)(C)NC(=O)C(c1cccn1C)N(Cc1ccccc1)C(=O)Cn1nnc2ccccc21 (stereo not given)	.	.	.	-4	.
CNC(=O)c1cc(Nc2nnc(-c3ccc(O)cc3)c3ccccc23)ccc1OC	11	0	98*	17	-19
Cc1nn(C(C)C(=O)N/N=C/c2ccc(N(C)C)cc2)c(C)c1[N+](=O)[O-] (stereo not given)	0	1	99*	27	-3
CSc1nc(-c2ccco2)nn1C(=O)c1ccccc1	1	-1	1	-2	-5
Cc1ccc(CNC(=O)C2CC(c3ccc([N+](=O)[O-])cc3)=NO2)cc1 (stereo not given)	-4	0	-3	-17	23
CN1CCN(c2nc(-c3ccccc3)nc3c2oc2ccccc23)CC1	0	3	-5	9	-19
CCOc1ccc(CCNC(=O)CSC(=S)N2CCCC2)cc1OCC	-5	0	.	-4	.

Screening results deposited in PubChem BioAssay by several laboratories.
